We go through 94 compounds from PubChem BioAssay AID1851 (National Center for Advancing Translational Sciences (NCATS), 2009).

The structures appear in SMILES notation. “And” between values parts separate entries of the source, which are not always exact repeats. Equal entries are not always repeated. Among all 16,000 compounds or so, about 4,000 (25%) were called active. Inconclusive results (about 26%) are left out. Only a sample is shown. A number with no mark means an inactive call. The call rests on the fitted dose curve; in most records, active means well fitted curve in the direction sought with a large enough effect; inconclusive means small, poorly fitted or top-dose-only effect, or effect the other way; inactive means no such curve, though single readings can be large or run the other way.
On the % scale 0 is the no-effect control and ±100 the full control effect.

In this assay the target is Cytochrome P450 2C9 (Homo sapiens) (UniProt P11712). Kind of assay: Cytochrome panel assay with activity outcomes. The note with it: recombinant CYP, pro-luciferin dealkylation, luminescence, p450-cyp2c9; series mostly up to 57.1 µM; activity, negative = inhibition: at the top concentration.
Chain of Cytochrome P450 2C9 (Homo sapiens) (P11712 whole entry, looked up): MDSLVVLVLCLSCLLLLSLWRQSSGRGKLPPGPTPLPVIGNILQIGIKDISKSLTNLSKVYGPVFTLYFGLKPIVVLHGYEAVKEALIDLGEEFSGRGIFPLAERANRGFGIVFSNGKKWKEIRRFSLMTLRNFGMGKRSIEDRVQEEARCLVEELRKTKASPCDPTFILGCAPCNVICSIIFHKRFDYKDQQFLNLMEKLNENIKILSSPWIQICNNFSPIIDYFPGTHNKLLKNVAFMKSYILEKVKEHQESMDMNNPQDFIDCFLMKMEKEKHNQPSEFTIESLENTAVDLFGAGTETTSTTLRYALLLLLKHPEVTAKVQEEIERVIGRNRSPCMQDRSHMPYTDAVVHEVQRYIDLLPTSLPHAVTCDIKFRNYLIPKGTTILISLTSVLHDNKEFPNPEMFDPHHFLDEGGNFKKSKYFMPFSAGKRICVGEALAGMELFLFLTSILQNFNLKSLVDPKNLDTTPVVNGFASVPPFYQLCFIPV
What is called AC50 is the concentration giving half of the maximal activity seen. Turning to `CN(Cc1ccccc1)Cn1ccnc1`, the AC50 is 2.51 µM (active). With `CNc1ncnc2ccc(-c3cccc(NS(C)(=O)=O)c3)cc12`, the activity, negative = inhibition is -18.3% [at 2.29 µM]. For `COc1ccccc1NC(=O)Nc1nnc(-c2ccco2)s1`, the “activity, negative = inhibition” value was -20%. On to `CCCCOc1ccc(CNn2c(C)nc3ccccc3c2=O)cc1`, for which the AC50 is 4.47 µM (active). As to `O=C(CSc1nc2ccccc2c(=O)n1Cc1ccccc1)NCc1ccco1`, the “activity, negative = inhibition” value was -22.6%.

For the compound `COc1ccccc1CCn1c(=O)c(-c2cccc(F)c2)nc2cncnc21`, the AC50 is 2.51 µM (active).

Turning to `O=c1c(-c2cccs2)nc2cnc(Oc3cccc(Cl)c3)nc2n1C[C@H]1CCCO1`, the concentration at half-maximal activity (AC50) is 3.16 µM (active). For `OCc1ccc(-c2nn(Cc3ccccc3)c3ccccc23)o1`, the AC50 was 31.6 µM (active).

Turning to `O=C(O)/C=C\C=C/c1ccc2c(c1)OCO2`, the activity, negative = inhibition was -5.25% [at 11.4 µM].

For `C/C(=N/O)c1ccc2cc(Br)c3ccccc3c2c1`, the activity, negative = inhibition is -8.36% [at 11.4 µM].

Take `CCCC(=O)Nc1nnc(CCN2CCCCC2)s1`: the “activity, negative = inhibition” value is -3.62%. In the case of `Cc1[nH]c2c(C)cccc2c1CCNC(=O)c1ccc2c(c1[N+](=O)[O-])C(=O)c1ccccc1C2=O`, the AC50 is 1.12 µM (active).

For `Cc1cccc([C@@H]2CN(C)CCc3c2cc(O)c(O)c3Cl)c1`, the AC50 result is “inactive”. Consider `COc1ccc(Oc2ncc3ncc(=O)n(Cc4cccs4)c3n2)cc1`, for which the concentration at half-maximal activity (AC50) is 15.8 µM (active).

For the compound `N#Cc1c(-n2ccnc2)cccc1-n1ccnc1`, the AC50 is 0.562 µM (active). As to `COC(=O)[C@@H]1C[C@H]1[C@@H](NC(=O)Oc1ccc(F)cc1)c1ccccc1`, the AC50 is 3.98 µM (active).

In the case of `O=C(NC1CCCCC1)C(c1cccs1)N(Cc1cccs1)C(=O)c1ccco1` (centres undefined), the half-maximal activity concentration (AC50) is 8.91 µM (active). As for `O=C1O[C@H](CN2CCOCC2)CN1/N=C\c1ccc([N+](=O)[O-])o1`, the “activity, negative = inhibition” value is 8.64% [at 25.6 µM]. Still for that read-out and setting: next, `C[C@@H](C[N+](C)(C)C)OC(N)=O`: 1.12% [at 25.6 µM]. Regarding `O=[N+]([O-])c1cc(Cl)cc2c1nc(NCCO)c1ccccc12`, the activity, negative = inhibition was -0.585% [at 11.4 µM].

Consider `O=C(O)CCC(=O)c1ccc(Cl)cc1`, for which the activity, negative = inhibition was 18.6% [at 11.4 µM].

On to `CN(C)c1ccc2nc3c(C(=O)O)cc(=O)c(O)c-3oc2c1`, for which the activity, negative = inhibition was -29.4% [at 11.4 µM]. On the same count and under the same terms, next, `CN(C)C[C@H]1CCC[C@@H](CN(C)C)C1=O`: 1.9% [at 11.4 µM]. For `Cc1ccccc1Oc1ncnc2oc(-c3ccccc3)cc12`, the half-maximal activity concentration (AC50) was 3.98 µM (active). Same read-out and setting: next, `Cc1ccc(/C=C2\Sc3ccccc3C2=O)s1`: 3.55 µM (active).

Take `CCOCCn1c(CN(Cc2ccccc2)Cc2ccccc2)nc2c1c(=O)[nH]c(=O)n2C`: the AC50 is 7.94 µM (active). Take `COc1ccc(OC)c(CNC(=O)CCNC(=O)Cn2ccc3ccccc3c2=O)c1`: the AC50 entry was “inactive”. In the case of `CN(C)CCCN1c2ccccc2Sc2ccc3ccccc3c21`, the activity, negative = inhibition was -11.1% [at 11.4 µM]. On to `C/C(=N\NC(=O)c1ccc(Br)cc1)c1ccccc1`, for which the “activity, negative = inhibition” value was 9.36%.

For the compound `COc1cccc(Nc2ncc3ncc(=O)n(C)c3n2)c1`, the “activity, negative = inhibition” value is -22.8%. Same read-out and setting: next, `CS(=O)(=O)Nc1cccc(-c2nccc(Nc3ccc(F)cc3)n2)c1`: 18.7% [at 2.29 µM]; `CCN1C(=O)[C@H]2[C@H]3[C@H](O)[C@H](O)C/C(=N/NC(=O)OCc4ccccc4)[C@H]3CC[C@@H]2C1=O`: -10.2% [at 11.4 µM].

As for `Cc1cc(NC(=O)COC(=O)c2ccc(S(=O)(=O)N3CCCc4ccccc43)cc2)no1`, the AC50 was 3.55 µM (active). Same read-out and setting: next, `N#C/C(=C\c1cc(Cl)cc(Cl)c1O)C(=O)NC1CCCCC1`: 12.6 µM (active). Turning to `COc1ccc(-n2c(=O)c(-c3cccc(F)c3)nc3cncnc32)cc1`, the “activity, negative = inhibition” value was 2.43%.

Consider `COc1ccc2c(=O)cc(-c3ccncc3)oc2c1OC`, for which the activity, negative = inhibition was -7.78% [at 11.4 µM]. Still for that read-out and setting: next, `O=C(CN1C(=O)c2ccccc2C1=O)NC1(C(=O)O)CCCC1`: 4.07% [at 11.4 µM]. Same read-out and setting: next, `Clc1ccc2c(NCCNC3CCCCC3)ccnc2c1`: -4.74% [at 11.4 µM].

In the case of `COc1cccc(/C=N/NC(=O)c2cccc([N+](=O)[O-])c2)c1OS(=O)(=O)c1ccc(C)cc1`, the AC50 was 3.55 µM (active). Same read-out and setting: next, `CCn1c(CSCc2ccc(C)cc2)nnc1SCC(=O)NCc1ccccc1`: 15.8 µM (active).

Regarding `CC1CCN(CCc2nc3cc(NC(=O)NC4CCCCC4)ccc3n2C)CC1`, the “activity, negative = inhibition” value is -16%.

`Cc1sc(=NC(=O)c2ccco2)n(C)c1-c1ccccc1`: the AC50 was 1.12 µM (active). On the same count and under the same terms, next, `Cc1sc2nc(SCC(=O)C(C)(C)C)n(Cc3ccco3)c(=O)c2c1C`: 1.58 µM (active).

As for `Cn1c(=NC(=O)CCl)sc2ccccc21`, the “activity, negative = inhibition” value was 7.79%. For the compound `O=C(Nc1cccc2[nH]ncc12)c1ccc(F)cc1`, the “activity, negative = inhibition” value is -3.46%. Same read-out and setting: next, `COc1ccc(C(O)c2nccn2Cc2ccccc2)cc1` (centres undefined): -11.9%. Consider `C=C(CC1([C@@H](NP(=O)(c2ccccc2)c2ccccc2)[C@H]2C[C@@H]2CCCC)CC1)c1ccccc1`, for which the AC50 was 10 µM (active).

As to `Cn1cc(-c2nc3cnc(Oc4ccccc4)nc3n(C3CC3)c2=O)c2ccccc21`, the “activity, negative = inhibition” value is -16.2%.

As to `COc1cccc(Nc2ncc3nc(CCc4ccccc4)c(=O)n(Cc4cccs4)c3n2)c1`, the “activity, negative = inhibition” value was 11%. Turning to `O=C(c1ccco1)N1CCC2(CC1)CN(c1ccccn1)C2`, the “activity, negative = inhibition” value was 2.21%. With `O=c1cc(CSc2ccccc2)[nH]c(=S)[nH]1`, the “activity, negative = inhibition” value was -6.77%. On to `C/C(CC(=O)Nc1cc(C)ccn1)=N\NC(=O)COc1cccc(C)c1`, for which the “activity, negative = inhibition” value was -22%.

Take `COCCn1c(=O)c(-c2cccc(F)c2)nc2cncnc21`: the “activity, negative = inhibition” value was -29.5%. Same read-out and setting: next, `Cn1c(=O)c(-c2cc(F)cc(F)c2)nc2cncnc21`: -20.8%. `CCOC(=O)c1[nH]c(C)c(C(=O)OCC(=O)N2c3ccccc3CC2C)c1C` (centres undefined): the AC50 is 25.1 µM (active). On the same count and under the same terms, next, `CCC1(C)CC(CCNS(=O)(=O)c2ccc(C)cc2)(c2ccc(C)cc2)CCO1` (centres undefined): 5.62 µM (active).

On to `Cn1c(=O)c(-c2cccs2)nc2cnc(OCc3ccccc3)nc21`, for which the AC50 entry is “inactive”. With `COc1ccc(C2C(C(=O)c3ccco3)=C(O)C(=O)N2Cc2cccnc2)cc1OC` (centres undefined), the “activity, negative = inhibition” value was 18%.

For the compound `CN(c1ccccc1)c1ccc(/C=c2\s/c(=C(/C#N)C(=O)C(C)(C)C)n(Cc3ccco3)c2=O)cc1`, the AC50 was 3.55 µM (active). As for `CCCCOc1cc(C[C@@H]2CNC(=O)N2)ccc1OC`, the “activity, negative = inhibition” value was -0.321%. For `CN[C@@H](c1ccncc1)[C@@H](NC)c1ccncc1`, the activity, negative = inhibition is -8.04% [at 11.4 µM]. As for `O=C1C(C2=NC(C(=O)O)C3C(=O)N(c4ccc(Cl)cc4)C(=O)C23)=C(O)c2ccccc21` (centres undefined), the “activity, negative = inhibition” value was -11.2%. Consider `CCNc1ncc2nc(-c3cccs3)c(=O)n(CCc3ccccc3)c2n1`, for which the “activity, negative = inhibition” value was -4.57%.

For the compound `CCOc1nc(N2CCCCC2)nc(-n2cc(-c3ccccc3)nn2)n1`, the AC50 is 2.24 µM (active). For `COCCn1c(=O)c(-c2cc(F)cc(F)c2)nc2cncnc21`, the “activity, negative = inhibition” value was 4.81%. On to `c1cc(CNCCN2CCNCC2)ccn1`, for which the activity, negative = inhibition was -4.43% [at 11.4 µM]. Same read-out and setting: next, `Cc1ccccc1C(=O)Nc1ccc(C(=O)NNC(=O)CCCOc2ccc(Cl)cc2Cl)cc1`: -26.9%. `CC1(C)Cc2c(sc3nc(-c4ccccc4)n(N)c(=O)c23)CO1`: the half-maximal activity concentration (AC50) was 12.6 µM (active). For `COCCCN1C(=O)C(=O)/C(=C(/O)c2ccc(OC)cc2C)C1c1cccnc1` (centres undefined), the “activity, negative = inhibition” value was -3.89%.

As to `Cc1nc2ncnn2c(C)c1CCC(=O)N1CCN(C(=O)c2ccco2)CC1`, the “activity, negative = inhibition” value was -6.62%. On to `CCOC(=O)N1CCN(C(=O)c2cccn3c(=O)c4cc(Cl)ccc4nc23)CC1`, for which the AC50 was 8.91 µM (active).

Take `CCNC(=O)CSc1nnc(C2CC2)n1-c1ccccc1`: the “activity, negative = inhibition” value is -23.2%.

Turning to `CCCNc1[nH]c(=O)n(C)c(=O)c1N=O`, the “activity, negative = inhibition” value was -18.2%. Same read-out and setting: next, `CO[C@H]1COC(=O)[C@H](C)COC(=O)C/C=C\[C@@H](C)[C@H](OC)COC(=O)C/C=C\[C@@H]1C`: 8.36% [at 11.4 µM]; `COCCN1C(=O)C(=O)/C(=C(/O)c2cccc(OC)c2)C1c1ccco1` (centres undefined): -10.9%. `CC(=O)Nc1ccc(-c2cc(C(=O)O)c3cc4ccccc4cc3n2)cc1`: the activity, negative = inhibition is 4.42% [at 11.4 µM].

As to `Fc1ccc2nc(Nc3nc4c(s3)CCCC4)sc2c1`, the AC50 is 14.1 µM (active). As for `CCc1cccc2c(C=C(C#N)C#N)cn(CC(=O)N3CCCCC3)c12`, the “activity, negative = inhibition” value was -10.4%. On to `CCc1cc2c(Sc3nc4ccccc4s3)ncnc2s1`, for which the AC50 is 11.2 µM (active). As for `CN(C)S(=O)(=O)Oc1cccc(C(=O)Nc2ccccc2Cl)c1`, the AC50 was 5.01 µM (active). On the same count and under the same terms, next, `COc1cc(C(=O)OC(C)C(=O)Nc2ccc3c(c2)OCO3)ccc1OCc1c(C)noc1C` (centres undefined): 11.2 µM (active). With `OCCN(CCO)c1ncnc2nc[nH]c12`, the activity, negative = inhibition was 5.61% [at 11.4 µM]. Regarding `CC1(C)CC(=O)c2cn3ncnc3nc2C1`, the “activity, negative = inhibition” value was 5.85%. The same measure, in the same setting: next, `Cn1c(CN2CCCC2)nc2cc(NC(=O)C3CCCCC3)ccc21`: 0.65%.

As for `C[N+](C)(N)Cc1csc(-c2ccc(Cl)cc2)n1`, the activity, negative = inhibition was 2.29% [at 11.4 µM].

For the compound `CC(NC(=O)c1cccc(F)c1)C(c1cccs1)N1CCN(C)CC1` (centres undefined), the “activity, negative = inhibition” value was -13%. Still for that read-out and setting: next, `O=C(c1cnccn1)N1CCC2(CCCN(c3ncccn3)C2)CC1`: -7.23%. Same read-out and setting: next, `COc1ccccc1CN1CCCC2(CCN(C(=O)c3ccco3)CC2)C1`: 0.5%. On the same count and under the same terms, next, `Cc1cc(C)nc(SCCc2cccc[n+]2C)n1`: -3.45% [at 11.4 µM].

Take `c1cncc(CNc2ccnc(-c3ccc4c(c3)OCO4)n2)c1`: the activity, negative = inhibition is -9.36% [at 2.29 µM]. The same measure, in the same setting: next, `O=S(=O)(O)c1ccc2cc(N=Nc3cc(S(=O)(=O)O)c4cccnc4c3O)ccc2c1`: -4.09% [at 11.4 µM]. Regarding `C1COC(NC(C2CC2)C2CC2)=N1`, the “activity, negative = inhibition” value was -5.58%. Same read-out and setting: next, `COc1ccc2c3c([nH]c2c1)[C@H]1C[C@@H]2[C@@H](C[C@@H](O)[C@H](OC)[C@H]2C(=O)O)CN1CC3`: 4.43% [at 11.4 µM]. As to `COCn1c2ccccc2c2nnc(C(C)=O)nc21`, the activity, negative = inhibition was 13.8% [at 11.4 µM] and -8.55% [at 11.4 µM].
